The campaign covered roughly 340,000 compounds. About 1,000 (0.29%) were called active. No stated cut-off is given here; in the data, inconclusive means inhibition above about 29% without an active follow-up result; inactive means below that. A selection follows. Potency and affinity values are given separately.
Target: Genome polyprotein (Dengue virus type 2 (strain 16681-PDK53)) (UniProt P29991)
Assay: Dengue-2 NS5 methyltransferase inhibitors, primary screen, biochemical, confirmation dose response (AID 588689)
Settings: Dengue-2 NS5 methyltransferase capping enzyme assay, at 25 µM, stronger effect = higher value
[1] = measured here: pilot screen replicate inhibition

Structure (SMILES)	inhibition	inhibition [1] [%]
O=C(NCc1nnnn1-c1ccc(F)cc1)c1cc2ccccc2o1	9.89% (inactive)	
CCCCCCCCN1[C@@H](CC(=O)OCC)c2cc(C(F)(F)F)ccc2S1(=O)=O	-6.14% (inactive)	
CC(C)COc1cccc(C(=O)N(C)CC(=O)Nc2cccc3ccccc23)c1	-6.94% (inactive)	
Cc1cccc(CC(=O)Nc2ccon2)c1	-7.18% (inactive)	1.51
O=[N+]([O-])c1ccc(N/N=C/c2cccc(O)c2O)c(S(=O)(=O)N2CCOCC2)c1	6.18% (inactive)	
NS(=O)(=O)c1ccc(N/N=C/c2ccc(O)cc2O)c([N+](=O)[O-])c1	27.2% (inactive)	
NS(=O)(=O)c1ccc(N/N=C/c2ccccc2C(=O)O)c([N+](=O)[O-])c1	4.52% (inactive)	
COc1cc(/C=N/Nc2ccc([N+](=O)[O-])cc2S(=O)(=O)N2CCOCC2)cc(OC)c1OC	-2.58% (inactive)	
Cc1c(OCC(=O)N2CCC(C(N)=O)CC2)ccc2c3c(c(=O)oc12)CCCC3	-4.35% (inactive)	
CCOCCCNC(=O)CCc1nnc2n(CCC(C)C)c(=O)c3ccccc3n12	-4.57% (inactive)	
CCOc1cc(NC(=S)NCCCN2CCOCC2)c(OCC)cc1NC(=O)C1CCCCC1	-10.9% (inactive)	
CC(=O)Nc1ccc2c(c1)CCc1ccccc1-2	-9.7% (inactive)	
O=C(O)CCCc1ccc2c(c1)CCc1ccccc1-2	-0.8% (inactive)	
CCN(CC(=O)NCc1cccs1)S(=O)(=O)c1ccccc1Cl	0% (inactive)	
O=C(NCc1ccncc1)C(=O)NCC1OCCN1S(=O)(=O)c1ccc(F)cc1 (stereo unspecified)	-3.87% (inactive)	
CCC(COC(C)=O)Nc1nc2c([nH]1)c(=O)n(C)c(=O)n2C (stereo unspecified)	9.2% (inactive)	
COC(=O)c1sc2ccccc2c1N	-9.74% (inactive)	
COC(=O)C1=C(C(=O)OC)C(c2ccc(OC)c(OC)c2)c2sc(=O)[nH]c2S1 (stereo unspecified)	18% (inactive)	
COC(=O)C1=C(C(=O)OC)C(c2cc([N+](=O)[O-])ccc2O)c2sc(=O)[nH]c2S1 (stereo unspecified)	-1.58% (inactive)	
COC(=O)c1cc(OC)nc2ccc(Br)cc12	4.64% (inactive)	
Cc1ccnc(NC(=O)C2CCCN(c3ncnc4c3nc3n4CCCCC3)C2)c1 (stereo unspecified)	0.45% (inactive)	
COc1ccc(/C=N/N=C2/NC(=O)C(CC(=O)O)S2)cc1OCc1ccc(Cl)cc1 (stereo unspecified)	13.3% (inactive)	
COc1cc(/C=N/N=C2/NC(=O)C(CC(=O)O)S2)ccc1OCc1ccc(Cl)cc1 (stereo unspecified)	16.7% (inactive)	
CCOc1cc(/C=N/NC(=O)CSc2nnc(C)s2)ccc1OCc1ccccc1Cl	8.09% (inactive)	

Structure (SMILES)	inhibition	inhibition [1] [%]
CCOc1cc(/C=N/N=C2/NC(=O)C(CC(=O)O)S2)ccc1OCc1ccc(Cl)cc1Cl (stereo unspecified)	25.1% (inactive)	
COc1ccc(/C=N/N=C2/NC(=O)C(CC(=O)O)S2)cc1OCc1ccccc1Cl (stereo unspecified)	17.8% (inactive)	
COc1cc(/C=N/NC(=O)CC2(C)OCCCO2)ccc1OCc1ccc(Cl)cc1Cl	-4.47% (inactive)	
O=C1CCc2nc3ccccc3c(=O)n2N1	-1.38% (inactive)	
COc1cccc(C(CNc2ccc(S(=O)(=O)N3CCN(C)CC3)cc2[N+](=O)[O-])N(C)C)c1 (stereo unspecified)	2.89% (inactive)	
Cc1onc(-c2c(F)cccc2Cl)c1C(=O)NNC(=O)C1CCN(Cc2cccc(F)c2)CC1	-7.02% (inactive)	
COc1ccc(S(=O)(=O)NNC(=O)c2cccs2)cc1	-2.33% (inactive)	
O=C(O)c1[nH]c2ccc([N+](=O)[O-])cc2c1-c1ccccc1	10.3% (inactive)	
O=c1[nH]c2ccccc2c(O)c1-c1ccccc1[N+](=O)[O-]	-7.29% (inactive)	
COc1ccc(S(=O)(=O)Nc2c(C(=O)O)[nH]c3ccccc23)cc1OC	1.6% (inactive)	
COc1cc(C(=O)Nc2c(C(=O)O)[nH]c3ccccc23)cc(OC)c1OC	-6.62% (inactive)	
CSc1nsc(SCC(=O)Nc2ccc(NC(C)=O)cc2)n1	2.42% (inactive)	
COc1ccccc1CNS(=O)(=O)c1cccc2nsnc12	3.22% (inactive)	
Cc1ccc(NC(=O)CSCC(=O)NCc2cccc(C(F)(F)F)c2)cc1	0.73% (inactive)	
O=C(CSc1nc(O)c(C(c2ccccc2)c2ccccc2)c(=O)[nH]1)N1CCOCC1	-5.31% (inactive)	
Cc1ccccc1-n1cnnc1SCC(=O)Nc1cccnc1Cl	2.99% (inactive)	
CCCCOC(=O)c1ccc(NC(=O)C(=O)NCc2cccnc2)cc1	-1.56% (inactive)	
N=C1C(c2nc3ccccc3s2)=C(O)CN1Cc1ccco1	-1.36% (inactive)	
Nc1nc(CSC(=S)N2CCOCC2)nc(Nc2ccccc2)n1	1.28% (inactive)	
Cc1ccc(CNC(=O)C2CCC(=O)N2C(C)C)cc1 (stereo unspecified)	-1.99% (inactive)	
O=C(NN1C(=O)/C(=C/c2ccc(O)c([N+](=O)[O-])c2)SC1=S)c1ccccc1Cl	-3.59% (inactive)	
COc1cc(/C=C2\SC(=O)N(c3ccccc3Cl)C2=O)cc([N+](=O)[O-])c1O	-6.99% (inactive)	
CCc1cccc(N(C(=O)c2csnn2)C(C(=O)NC(C)(C)C)c2ccccn2)c1 (stereo unspecified)	-5.18% (inactive)	
CCC(C)NC(=O)Nc1ccccc1C (stereo unspecified)	-2.79% (inactive)	

Structure (SMILES)	inhibition	inhibition [1] [%]
CCC(=O)c1ccc(OCC(O)CN2CCN(S(=O)(=O)N3CCCCC3)CC2)cc1 (stereo unspecified)	5.46% (inactive)	
Cc1c(O)c2ccccc2oc1=O	-7.95% (inactive)	
O=c1oc2ccccc2c2c1C(O)CO2 (stereo unspecified)	-7.16% (inactive)	
OCC1OC2C(NC(=S)N2c2ccccc2)C(O)C1O (stereo unspecified)	0.77% (inactive)	
COc1ccc(C(c2c(C)[nH][nH]c2=O)c2c(C)[nH][nH]c2=O)cc1Br	-3.47% (inactive)	
Oc1ccccc1O	0.73% (inactive)	
Nc1ccccc1O	-6.55% (inactive)	
O=C(Nc1ccc2c(c1)OCO2)N1CCN(Cc2ccco2)CC1	0% (inactive)	
COc1ccc(OC)c(N2C(=O)CCCC2=O)c1	-1.93% (inactive)	
COc1ccc(OC)c(N2C(=O)c3cccnc3C2=O)c1	0.65% (inactive)	1.22
COc1ccc(NCc2ccc([N+](=O)[O-])s2)c(OC)c1	7.28% (inactive)	
COc1ccc(N2C(=O)/C(=C/c3ccc([N+](=O)[O-])cc3)N=C2C)c(OC)c1	-3.69% (inactive)	
COc1ccc(NC(=S)N2CCC(C(=O)c3ccc(C)cc3)CC2)cc1	-11.5% (inactive)	
Cc1ccc(C2=NNC(C(O)C(O)C(O)CO)S2)cc1 (stereo unspecified)	-8.04% (inactive)	
O=C(CCN1C(=O)/C(=C\C=C\c2ccccc2)SC1=S)Nc1ccc(C(=O)O)cc1	9.75% (inactive)	
O=C(CCN1C(=O)S/C(=C/c2ccccc2)C1=O)Nc1ccc(C(=O)O)c(O)c1	25.9% (inactive)	
O=C(CN1C(=O)S/C(=C\C=C\c2ccccc2)C1=O)Nc1ccccc1C(=O)O	24.3% (inactive)	
O=C(CCN1C(=O)/C(=C/c2ccccc2Cl)SC1=S)Nc1ccccn1	1.55% (inactive)	
O=C(CCN1C(=O)/C(=C/c2ccccc2Cl)SC1=S)NNC(=O)c1ccccc1O	-5.13% (inactive)	
O=C(CCN1C(=O)S/C(=C/c2ccc(F)cc2)C1=O)Nc1ccc(O)c(C(=O)O)c1	19.6% (inactive)	
O=C(CCN1C(=O)/C(=C/c2cccs2)SC1=S)Nc1ccc(C(=O)O)c(O)c1	15% (inactive)	
COc1ccccc1/C=C1\SC(=S)N(CCC(=O)Nc2ccc(C(=O)O)c(O)c2)C1=O	19.8% (inactive)	
CCN(Cc1nc2cc(Cl)ccc2c(=O)[nH]1)C(=O)c1cccc(NC(=O)c2cccs2)c1	-6.19% (inactive)	
Cc1ccc(NC(=O)CCC(=O)c2ccccc2)cc1	-17.5% (inactive)	

Structure (SMILES)	inhibition	inhibition [1] [%]
Cc1ccc(S(=O)(=O)NCCN2CCOCC2)c(C)c1C	3.68% (inactive)	
O=C(Cc1ccc(Cl)cc1)N1CCC2(CC1)NCCc1[nH]cnc12	-10.7% (inactive)	
Cc1cc(NC(=O)CCC(=O)N(c2ccc(F)cc2)C(C(=O)NC2CCCC2)c2cccnc2)no1 (stereo unspecified)	6.51% (inactive)	
O=C(CCN1C(=O)/C(=C/c2ccc3c(c2)OCO3)SC1=S)Nc1ccccc1	2.89% (inactive)	
O=C(CCCN1C(=O)/C(=C/c2ccc3c(c2)OCO3)SC1=S)Nc1cccc(C(=O)O)c1	0.32% (inactive)	
CC(C)c1ccc(C2N3CC4([N+](=O)[O-])CN2CC([N+](=O)[O-])(C3)C4(C)C)cc1 (stereo unspecified)	-2.65% (inactive)	
COc1ccc(C=O)cc1CN1C(=O)c2ccccc2C1=O	5.3% (inactive)	
COc1ccc(/C=C2/NC(=O)N(Cc3ccccc3F)C2=O)cc1OC	0.77% (inactive)	
COc1ccc(C)cc1CN1C(=O)c2ccccc2C1=O	-12.4% (inactive)	
COc1ccc2c(c1)C(=O)N(c1ccccc1OC)C(=O)C2	0.7% (inactive)	
COc1ccc(/C=C2\C(=O)NC(=O)c3ccccc32)cc1OC	25.5% (inactive)	
COc1ccccc1N1C(=O)Cc2ccccc2C1=O	1.63% (inactive)	
O=c1cc(Cl)[nH]c(=O)n1Cc1ccc(F)cc1	-9.54% (inactive)	
Cc1cc(C)cc(NC(=O)c2ccc(NC(=O)c3ccco3)cc2)c1	-0.32% (inactive)	
N#CCC(=O)Nc1ccc(C(=O)NNC(=O)CCN2CCN(c3ccccc3)CC2)cc1	-13.1% (inactive)	
CCC[C@@H](CN1CCC[C@H]1CN1C(N)=NC[C@H]1CC(C)C)N1C[C@@H](Cc2ccccc2)N(CCCC2CCCC2)C1=N	-0.66% (inactive)	-1.83
CC(CN1CCN(Cc2ccccc2)CC1)OC(=O)c1ccco1 (stereo unspecified)	2.3% (inactive)	
O=C(O)CC/C(=C\c1ccc(N2CCOCC2)c([N+](=O)[O-])c1)c1nc2ccccc2s1	24% (inactive)	
Cc1ccc(/C=C(\CCC(=O)O)c2nc3ccccc3s2)cc1[N+](=O)[O-]	13.8% (inactive)	
CN(c1ccccc1)c1ccc(/C=C(\CCC(=O)O)c2nc3ccccc3s2)cc1[N+](=O)[O-]	26.1% (inactive)	
O=C(O)C/C(=C\c1ccc(N2CCOCC2)c([N+](=O)[O-])c1)c1nc2ccccc2s1	6.96% (inactive)	
